Screening data from PubChem BioAssay.
GDH-TPI counter = GDH-TPI coupling enzyme inhibitors, primary screen, artefact control for M. tuberculosis FBA inhibitor project, biochemical, absorbance, full deck; AID 588335, 2011; inhibition, % at 4.8 µM; GDH-TPI coupled enzyme counterscreen, NADH absorbance; actives 1.2% (n = 360,000); in the data active = inhibition above about 30%
Mtb FBA inh = Mtb FBA enzyme inhibitors, primary screen, biochemical, fluorescence, strain H37Rv; AID 588726, 2011; actives 2.3% (n = 360,000); Fructose-bisphosphate aldolase (Mycobacterium tuberculosis (strain ATCC 25618 / H37Rv)), …; inhibition, % at 1 µM; purified M. tuberculosis FBA, fluorescence read-out; in the data active = inhibition above about 27%
Target sequence (P9WQA3 whole entry, looked up): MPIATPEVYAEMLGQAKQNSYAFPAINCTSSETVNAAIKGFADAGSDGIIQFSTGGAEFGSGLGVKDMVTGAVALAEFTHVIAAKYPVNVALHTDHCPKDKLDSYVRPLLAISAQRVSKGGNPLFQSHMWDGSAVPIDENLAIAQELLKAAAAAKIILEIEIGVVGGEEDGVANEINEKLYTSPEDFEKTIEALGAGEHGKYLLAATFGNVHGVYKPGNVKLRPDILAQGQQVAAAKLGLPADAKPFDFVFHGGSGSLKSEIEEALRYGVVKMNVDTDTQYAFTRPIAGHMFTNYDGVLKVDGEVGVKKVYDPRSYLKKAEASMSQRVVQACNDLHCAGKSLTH
TcdB GH inh = TcdB glycohydrolase inhibitors, primary screen, biochemical, single point, plate reader; Toxin B (Clostridioides difficile), P18177; TcdB glycohydrolase enzymatic assay; inhibition, % at 9.99 µM; actives 0.24% (n = 350,000); in the data active = inhibition above about 10%
Y pestis TopoI = Yersinia pestis topoisomerase I inhibitors, primary screen, biochemical, cleavage product accumulation, plate reader, single point. Y. pestis Topo-I cleavage product accumulation. activity, % at 10 µM. actives 0.064% (n = 360,000). AID 504884, 2011; in the data active = activity above about 50%, passing the limit was not always enough
PrPC TRFRET = inhibitors of human cell surface prion protein PrPC, primary screen, cell-based, TR-FRET | inhibition, % at 13.8 µM | actives 0.43% (n = 370,000) | TR-FRET read-out; in the data active = inhibition above about 24%
Each line names hits and unclear results; the compound was inactive in the other large screens. Only some compounds are listed: those with a hit (about 3.2% of all), similar ones and a draw of the others.

CCCCCCSc1cccc(-c2nc3ccc(C)cn3c2NCc2ccccc2)c1	Mtb FBA inh 36
COc1ccc2cc3cc(C(=O)NCCC(C)C)oc3nc2c1	Mtb FBA inh 134.1
COc1ccc(C(=O)NC(=S)Nc2cccc(S(=O)(=O)N3CCOCC3)c2)cc1	none
O=C1Nc2ccc(Br)cc2C1Cc1ccccc1F (stereo unspecified)	TcdB GH inh 28
CCc1cc2c3c(c(=O)oc2cc1O)CCCC3	Mtb FBA inh active (no result: TcdB GH inh)
CCOC(=O)CNC(=O)N1Cc2cc(-c3ccc(OC)cc3)ccc2-n2nncc2C1	Mtb FBA inh 124 (no result: GDH-TPI counter, Y pestis TopoI)
Nc1cc(=O)[nH]c(SCC(=O)c2ccc(O)cc2O)n1	GDH-TPI counter 34
CS(=O)(=O)NN1C(=O)c2ccccc2NC1c1cccs1 (stereo unspecified)	none
CC1CN=C(Nc2cccc(S(=O)(=O)N(C)C)c2)S1 (stereo unspecified)	TcdB GH inh 14
CCOc1ccc(C(=O)N/N=C/c2ccc(-c3ccc(S(=O)(=O)Nc4ncccn4)cc3)o2)cc1	GDH-TPI counter 35 (no result: TcdB GH inh)
Cc1ccc(CN2CCCCC(NC(=O)c3ccc(-c4ccccc4)cc3)C2=O)cc1 (stereo unspecified)	none (no result: GDH-TPI counter, Mtb FBA inh, TcdB GH inh, Y pestis TopoI)
C=CCn1c(N)c(C(=O)OCCC)c2nc3ccccc3nc21	Mtb FBA inh 175 (no result: TcdB GH inh)
CCCN(C)C[C@H]1OCCCC[C@@H](C)Oc2ccc(NC(=O)CCCN(C)C)cc2C(=O)N([C@@H](C)CO)C[C@H]1C	none (no result: GDH-TPI counter, Mtb FBA inh, Y pestis TopoI, PrPC TRFRET)
CN(CC(=O)OCC(=O)NC(=O)c1cccn1C)S(=O)(=O)c1ccc(Cl)cc1	Mtb FBA inh 192.7 (no result: TcdB GH inh)
N=c1c(S(=O)(=O)c2ccc(Cl)cc2)cc2c(=O)n3ccccc3nc2n1CCN1CCOCC1	Mtb FBA inh active (no result: TcdB GH inh)
COc1ccc(CCNC(=O)CCCn2nc(C)n3ccnc3c2=O)cc1OC	TcdB GH inh 14.4
C=CCn1c(SCC(=O)c2ccc(NS(=O)(=O)c3ccccc3)cc2)nnc1-c1cccs1	GDH-TPI counter 35 (no result: TcdB GH inh)
Nc1nnc(N2CCCCC2)s1	none (no result: TcdB GH inh)
CC(C)CCOC(=O)c1c(N)n(CC2CCCO2)c2nc3ccccc3nc12 (stereo unspecified)	Mtb FBA inh 149 (no result: TcdB GH inh)
COc1ccc(C2(C)NC(=O)N(CC(=O)Nc3ccc(-c4nc5ccc(C)cc5s4)cc3)C2=O)cc1 (stereo unspecified)	none
COc1ccc(C(=O)C=Cc2ccc3c(c2)OCO3)cc1OC	none
O=C(NCCN1CCOCC1)c1ccc2c(c1)N(Cc1ccc(F)cc1)C(=O)CS2	none
CCOC(=O)c1ccc2c(c1)sc(=NC(=O)c1ccco1)n2CCOC	none (no result: TcdB GH inh)
COc1cc(OCc2ccccc2)c(C(=O)/C=C/c2ccc3c(c2)OCO3)c(OC)c1OC	GDH-TPI counter 50.3
CCOc1ccc2oc(C(=O)OCC(=O)NC(=O)NC3CCCC3)c(C)c2c1	none (no result: TcdB GH inh)
COc1ccc(-n2c(/C=C/c3ccc(O)cc3)nc3ccccc3c2=O)cc1	GDH-TPI counter 57.1
CCOC(=O)c1oc2nc(C(C)C)c3c(c2c1N)CC(C)(C)OC3	Mtb FBA inh 149 (no result: TcdB GH inh)
Cc1ccc2nc3c(cc(C(=O)NCCc4ccccc4)c(=N)n3CCN3CCOCC3)c(=O)n2c1	Mtb FBA inh 188 (no result: TcdB GH inh, PrPC TRFRET)
COc1ccc(NS(=O)(=O)c2cccc(C(=O)NN=Cc3ccc(OC)cc3OC)c2)cc1	none
COC(=O)C1=CN(Cc2ccc(OC)c(OC)c2)C=C(C(=O)OC)C1c1cccc(OC)c1OC	Mtb FBA inh 140
CCOC(=O)/C=c1\s/c(=C\c2ccc(C(=O)OC)cc2)c(=O)n1CC(=O)Nc1ccccc1	none
O=c1c2c(nc3cc(-c4ccc(Br)cc4)[nH]n13)CCCC2	none
COc1cccc(Nc2nc3ccccc3nc2NS(=O)(=O)c2cccs2)c1	GDH-TPI counter 37 (no result: TcdB GH inh)
COc1ccc(S(=O)(=O)N(C)C[C@@H]2Oc3ccc(NC(=O)CCN4CCOCC4)cc3C(=O)N([C@H](C)CO)C[C@@H]2C)cc1	none (no result: GDH-TPI counter, Mtb FBA inh, Y pestis TopoI, PrPC TRFRET)
Nc1nn2cc(-c3ccccc3)nc2c2ccccc12	Mtb FBA inh active
COC(=O)Cc1[nH]n(-c2ccccc2)c(=O)c1C=Nc1ccc(C)cc1	GDH-TPI counter 40.0
CCOC(=O)C(C#N)=CN1CCN(C(=O)CCCl)c2ccccc21	none
CCC(C)NC(=O)c1cc2cc3ccc(OC)cc3nc2o1 (stereo unspecified)	Mtb FBA inh active
CN1CCc2c(sc3nc(SCC(=O)N4CCOCC4)n(-c4ccc(Cl)cc4)c(=O)c23)C1	GDH-TPI counter 51
O=C(NC1CCCCN(Cc2ccc(Cl)cc2)C1=O)c1ccc(COc2ccccc2)cc1 (stereo unspecified)	none (no result: GDH-TPI counter, Mtb FBA inh, TcdB GH inh, Y pestis TopoI)
COc1cccc(C(=O)Nc2ccc3c(c2)OC[C@H](C)NC[C@@H](C)[C@H](OC)CN(C)C3=O)c1	none (no result: GDH-TPI counter, Mtb FBA inh, Y pestis TopoI, PrPC TRFRET)
Cc1ccccc1/C=C\c1nc2ccccc2c(=O)[nH]1	none
COc1ccc(SC[C@H](C)CN2CC[C@H](NC(=O)OCc3ccccc3)CCC2=O)cc1	TcdB GH inh 10
Cc1ccc(-c2cnc3c(c2)C(=O)N([C@H](C)CO)C[C@@H](C)[C@H](CN(C)C(=O)c2cccnc2)O3)cc1	none (no result: GDH-TPI counter, Mtb FBA inh, Y pestis TopoI, PrPC TRFRET)
O=C(N[C@@H]1CC[C@H](CCn2cc(-c3ccccn3)nn2)O[C@H]1CO)c1cccnc1	none (no result: GDH-TPI counter, Mtb FBA inh, Y pestis TopoI, PrPC TRFRET)
O=C(O)CCCNC(=O)/C(=C\C=C\c1ccccc1)NC(=O)c1ccccc1Cl	none
O=C(NN=Cc1ccccc1C(=O)O)c1ccc(NS(=O)(=O)c2cccs2)cc1	GDH-TPI counter 37
CC(=O)Oc1ccc2c3c(c(=O)oc2c1C)CCCC3	Mtb FBA inh active
CC(C)Nc1oc(-c2cccc3ccccc23)nc1C#N	Mtb FBA inh active (no result: TcdB GH inh)
O=C(NNC(=O)C1[C@H]2CCCC[C@@H]12)c1ccc(=O)oc1 (stereo partly specified)	GDH-TPI counter 39.3
CCOC(=O)C1CCN(C(=O)Nc2ccc3snnc3c2)CC1	none
C=CCNC(=O)c1cc2c(=O)n3ccccc3nc2s1	Mtb FBA inh active
CC(C)C[C@@H](CN1CCC[C@@H]1CN1C(=O)C(=O)NC[C@@H]1Cc1ccccc1)N1C[C@H](Cc2ccc(O)cc2)N(CC2CCCCC2)C(=O)C1=O	none
CCC(=O)Nc1ccc2c(c1)C(=O)N(C)C[C@H](OC)[C@@H](C)CN(C(=O)C1CC1)[C@H](C)CO2	none (no result: GDH-TPI counter, Mtb FBA inh, Y pestis TopoI, PrPC TRFRET)
CCOC(=O)CC1(C)c2nc(NC(C)=O)sc2Cc2sc(NC(C)=O)nc21	Mtb FBA inh 160.8 (no result: GDH-TPI counter, Y pestis TopoI)
CN1CCN(C(=O)C[C@H]2C=C[C@H](NC(=O)Nc3ccccc3F)[C@@H](CO)O2)CC1	none (no result: GDH-TPI counter, Mtb FBA inh, Y pestis TopoI, PrPC TRFRET)
O=C(N/N=C/c1c(O)n(-c2cccc3ccccc23)c(=O)[nH]c1=O)c1ccncc1	GDH-TPI counter 43.5
C[C@@H]1CCCCO[C@H](CN(C)S(=O)(=O)c2cccs2)[C@@H](C)CN([C@H](C)CO)C(=O)c2cc(NC(=O)CCCN(C)C)ccc2O1	none (no result: GDH-TPI counter, Mtb FBA inh, Y pestis TopoI, PrPC TRFRET)
